These results are taken from the supplement of paper PMC7057948, “A genome-wide approach for identification and characterisation of metabolite-inducible systems” (Nature Communications, 2020).

SMILES strings stand for the structures.

Common to all, as to conditions: inducer concentration 5 mM; 6 h; Cupriavidus necator H16; minimal medium + 0.4% gluconate
For assay [1], the system named is AcoR/P_H16_RS19445 acetoin biosensor (pEH052). As to the kind of experiment: relative induction of RFP reporter vs primary effector (background-corrected); higher = stronger activation of the biosensor. As to the method: (§1)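 C. necator H16 strains, each carrying one of 21 transcription factor/inducible promoter–mRFP biosensor plasmids, were grown in minimal medium in 96-well plates (robotic platform). Each was exposed to 46 structurally or metabolically related compounds at 5 mM at 30 °C. OD-normalised RFP fluorescence was read 6 h later and expressed as relative induction (%) = 100 × (FL compound − FL uninduced)/(FL primary inducer − FL uninduced); mean of n=4.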

The subject of assay [2] is AraC/P_araBAD L-arabinose biosensor (pEH176). The assay is described as above. As to the method: as §1
The test system of assay [3] is BenM/P_H16_RS09790 benzoate biosensor (pEH148). The assay is described as above. The method, then:
as §1

Assay [4] concerns FdsR/P_H16_RS03165 formate biosensor (pEH134). Described as above. The method, then:
as §1

Assay [5] has as its system GabR/P_H16_RS23655 GABA biosensor (pEH256). The description is as above. The method, then: as §1
The test system of assay [6] is HpdR/P_H16_RS18295 3-hydroxypropanoate biosensor (pEH010). The description is as above. As to the method: as §1
The subject of assay [7] is KynR/P_H16_RS14030 L-kynurenine biosensor (pEH136). The description is as above. As to the method: as §1
Assay [8] relates to NahR/P_H16_RS08125 salicylate biosensor (pEH042). Described as above. The method, then:
as §1

In assay [9] the test system is OapR/P_H16_RS01330 beta-alanine biosensor (pEH147). Described as above. The method, then:
as §1

The subject of assay [10] is PcaQ/P_H16_RS30145 3,4-dihydroxybenzoate biosensor (pEH161). Described as above. As to the method: as §1
For assay [11], the system named is PhhR/P_H16_RS18365 L-phenylalanine biosensor (pEH137). Described as above. The method, then: as §1
In assay [12] the test system is SauR/P_H16_RS13695 sulfonatoacetate biosensor (pEH157). The assay is described as above. The method, then: as §1
The test system of assay [13] is TtdR/P_H16_RS10665 tartrate biosensor (pEH083). The assay is described as above. As to the method: as §1
The subject of assay [14] is XdhR/P_H16_RS05055 xanthine biosensor (pEH154). The assay is described as above. As to the method:
as §1

In assay [15] the test system is heterologous inducible system pEH002 (rhamnose/acrylate/cumate/itaconate set). The assay is described as above. The method, then:
as §1

Assay [16] relates to heterologous inducible system pEH020 (rhamnose/acrylate/cumate/itaconate set). The description is as above. As to the method:
as §1

Assay [17] has as its system heterologous inducible system pEH040 (rhamnose/acrylate/cumate/itaconate set). Described as above. As to the method:
as §1

Assay [18] deals with heterologous inducible system pEH086 (rhamnose/acrylate/cumate/itaconate set). The assay is described as above. As to the method: as §1
Assay [19] deals with AcoR/P_H16_RS19445 acetoin biosensor (pEH052). Kind of assay: relative induction of RFP reporter vs primary effector; higher = stronger activation. The method, then:
(§2)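 Orthogonality screen of 21 primary inducers against 21 transcription factor/inducible promoter–mRFP biosensors in C. necator H16 in minimal medium, robotic 96-well format, 5 mM inducer, 30 °C. OD-normalised RFP fluorescence was read 6 h later and expressed as relative induction (%) = 100 × (FL compound − FL uninduced)/(FL primary inducer − FL uninduced); mean of n=4. Cognate pairs (100% by definition) omitted.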

The subject of assay [20] is AraC/P_araBAD L-arabinose biosensor (pEH176). The description is as above. The method, then:
as §2

Assay [21] has as its system BadR/P_H16_RS27200 cyclohexanecarboxylate biosensor (pEH159). The description is as above. As to the method:
as §2

Assay [22] relates to BenM/P_H16_RS09790 benzoate biosensor (pEH148). The description is as above. The method, then: as §2
Assay [23] deals with FdsR/P_H16_RS03165 formate biosensor (pEH134). The description is as above. As to the method:
as §2

For assay [24], the system named is GabR/P_H16_RS23655 GABA biosensor (pEH256). Described as above. The method, then:
as §2

In assay [25] the test system is HpdA/P_H16_RS24175 L-tyrosine biosensor (pEH158). The description is as above. As to the method: as §2
The test system of assay [26] is NahR/P_H16_RS08125 salicylate biosensor (pEH042). Described as above. The method, then: as §2
The subject of assay [27] is OapR/P_H16_RS01330 beta-alanine biosensor (pEH147). The assay is described as above. As to the method:
as §2

Assay [28] concerns PcaQ/P_H16_RS30145 3,4-dihydroxybenzoate biosensor (pEH161). Described as above. As to the method:
as §2

Assay [29] relates to PhgR/P_H16_RS05530 phenylglyoxylate biosensor (pEH155). Described as above. As to the method: as §2
The test system of assay [30] is SauR/P_H16_RS13695 sulfonatoacetate biosensor (pEH157). The assay is described as above. The method, then:
as §2

The subject of assay [31] is TtdR/P_H16_RS10665 tartrate biosensor (pEH083). Described as above. As to the method: as §2
The test system of assay [32] is heterologous L-rhamnose-inducible system. Described as above. The method, then: as §2
Assay [33] has as its system heterologous acrylate-inducible system. The assay is described as above. As to the method: as §2
For assay [34], the system named is heterologous cumate-inducible system. Described as above. As to the method: as §2
The test system of assay [35] is heterologous itaconate-inducible system. The description is as above. The method, then: as §2
Assay [36] concerns PhgR/P_H16_RS05530 phenylglyoxylate biosensor (pEH155). Kind of assay: relative induction of RFP reporter vs primary effector (background-corrected); higher = stronger activation of the biosensor. The method, then: as §1
The test system of assay [37] is XdhR/P_H16_RS05055 xanthine biosensor (pEH154). As to the kind of experiment: relative induction of RFP reporter vs primary effector; higher = stronger activation. As to the method: as §2
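Wherever relative induction of RFP reporter vs primary effector (background-corrected) is given: RFP excited at 585 nm with emission read at 620 nm, culture medium blanks subtracted from fluorescence and absorbance prior to normalisation.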

In the case of `O=CC(=O)O` [glyoxylate], the “relative induction of RFP reporter” value in assay [1] is -0.798%; in assay [2], 0.00961%; in assay [3], -0.0259%; in [4], -3.09%; in assay [5], -0.762%; in assay [6], -0.292%. For the same compound, the “relative induction of RFP reporter” value was -0.15% in assay [7]; 0.0197% in assay [8]; 0.146% in assay [9]; 0.0806% in assay [10]; 0.0787% in [11]; -0.00107% in [12]. For the same compound, the “relative induction of RFP reporter” value is 0.296% in [13]; -0.199% in assay [14]; 0.0215% in assay [15]; -0.333% in assay [16]; -0.263% in [17]; 0.035% in assay [18].

For the compound `O=c1[nH]c(=O)c2nc[nH]c2[nH]1` [xanthine], the “relative induction of RFP reporter” value in assay [19] is -1.36%; in assay [20], 0.0252%; in assay [21], -0.537%; in assay [22], -0.0092%; in assay [23] it was -4.71%; in assay [24] it was -1.02%. The “relative induction of RFP reporter” value in [25] is -0.0594%; in [26], 0.0144%; in assay [27], 1.27%; in assay [28] it was -0.198%; in [29] it was -0.06%; in assay [30], 0.0306%. Further, the “relative induction of RFP reporter” value was 0.737% in [31]; 0.0204% in assay [32]; -1.68% in assay [33]; -0.479% in assay [34]; 0.00052% in [35].

For the compound `Oc1ccc(O)cc1` [hydroquinone], the “relative induction of RFP reporter” value in assay [1] is 4.27%; in assay [2], 0.188%; in assay [3], 0.0575%; in assay [4], 11.3%; in [5] it was 8.11%; in assay [6], 1.65%. The “relative induction of RFP reporter” value in assay [7] was 1.53%; in assay [8], 0.108%; in assay [9] it was 0.00669%; in assay [10], 0.229%; in [36] it was 1.56%; in [11], 2.24%. In addition, the “relative induction of RFP reporter” value in [12] was 0.207%; in assay [13] it was 1.2%; in assay [14], 0.708%; in assay [15], 0.0465%; in assay [16] it was -0.0999%; in [17], 2.73%. In [18], the “relative induction of RFP reporter” value was determined as 0.735%.

Turning to `O=C(O)C(O)C(=O)O` [tartronic acid], the “relative induction of RFP reporter” value in assay [1] is 0.914%; in assay [2], -0.0176%; in assay [3] it was 0.0119%; in assay [4], -1.37%; in assay [5], -0.481%; in assay [6], 0.0561%. The “relative induction of RFP reporter” value was 0.115% in assay [7]; 0.00865% in assay [8]; 0.0759% in [9]; -0.0557% in assay [10]; -0.449% in assay [36]; -0.338% in assay [11]. The “relative induction of RFP reporter” value in assay [12] was 0.0532%; in [13] it was 0.714%; in [14], -0.218%; in assay [15], 0.00666%; in [16] it was -0.0821%; in [17] it was 0.945%. Also, the “relative induction of RFP reporter” value in assay [18] turned out to be 0.0674%.

Take `NCCC(=O)O` [β-alanine]: the “relative induction of RFP reporter” value was -2.32% in assay [19]; -0.0067% in [20]; -0.428% in [21]; -0.0408% in assay [22]; -3.65% in assay [23]; -1.1% in [24]. Besides, the “relative induction of RFP reporter” value in assay [25] was -0.165%; in assay [26], 0.0063%; in assay [28] it was -0.208%; in assay [29] it was -0.344%; in assay [30], -0.0116%; in assay [31], 0.268%. Moreover, the “relative induction of RFP reporter” value is -0.793% in [37]; 0.0016% in assay [32]; -2.33% in [33]; -1.44% in assay [34]; -0.489% in assay [35].

Regarding `O=CO` [formate], the “relative induction of RFP reporter” value was -0.63% in assay [19]; -0.0317% in assay [20]; -0.738% in assay [21]; 0.0137% in [22]; -0.53% in [24]; -0.107% in [25]. Also, the “relative induction of RFP reporter” value in assay [26] was 0.0105%; in assay [27], 0.208%; in [28], -0.0432%; in assay [29] it was -0.511%; in assay [30], 0.0555%; in assay [31] it was 0.287%. Moreover, the “relative induction of RFP reporter” value is -0.347% in assay [37]; 0.0165% in assay [32]; -0.251% in assay [33]; -0.422% in [34]; 0.516% in assay [35].

As for `C=CC(=O)O` [acrylate], the “relative induction of RFP reporter” value in assay [19] is -1.36%; in assay [20], -0.0252%; in [21], -0.281%; in [22] it was 0.00199%; in assay [23] it was -7.94%; in assay [24], 0.12%. Further, the “relative induction of RFP reporter” value is -0.146% in [25]; 0.00921% in [26]; -0.175% in assay [28]; -0.587% in assay [29]; 0.114% in assay [30]; -0.0524% in assay [31]. The “relative induction of RFP reporter” value was -0.215% in assay [37], 0.000569% in [32], 0.803% in assay [34] and 0.117% in assay [35].

With `O=C(O)CCO` [3-hydroxypropanoate], the “relative induction of RFP reporter” value was -1.52% in [19]; -0.0357% in assay [20]; 0.0132% in assay [21]; -0.029% in [22]; -8.81% in assay [23]; -1.71% in assay [24]. Also, the “relative induction of RFP reporter” value in assay [25] was -0.172%; in assay [26] it was 0.0108%; in assay [27], 3.75%; in assay [28], -0.224%; in [29], -0.286%; in assay [30] it was -0.00696%. The “relative induction of RFP reporter” value was -0.346% in assay [31]; -0.715% in assay [37]; 0.00446% in assay [32]; 2.83% in assay [33]; -0.514% in assay [34]; 0.017% in assay [35].
